From PubChem
RORg inh – ROR gamma (mouse) transcription inhibition; P51450; Drosophila S2 Gal4-RORgamma UAS-luciferase reporter, 20 h; Potency, µM (highest dose often 53.6 µM), for inactives: at the top dose activity change, negative = inhibition, hits mostly inhibitors; 5.4% of 310,000 active; note: potency is the fitted concentration of half-maximal effect; nearly all actives have a fitted effect of over 60% in size
Target sequence (P51450 whole entry, looked up, the tested form may be a part): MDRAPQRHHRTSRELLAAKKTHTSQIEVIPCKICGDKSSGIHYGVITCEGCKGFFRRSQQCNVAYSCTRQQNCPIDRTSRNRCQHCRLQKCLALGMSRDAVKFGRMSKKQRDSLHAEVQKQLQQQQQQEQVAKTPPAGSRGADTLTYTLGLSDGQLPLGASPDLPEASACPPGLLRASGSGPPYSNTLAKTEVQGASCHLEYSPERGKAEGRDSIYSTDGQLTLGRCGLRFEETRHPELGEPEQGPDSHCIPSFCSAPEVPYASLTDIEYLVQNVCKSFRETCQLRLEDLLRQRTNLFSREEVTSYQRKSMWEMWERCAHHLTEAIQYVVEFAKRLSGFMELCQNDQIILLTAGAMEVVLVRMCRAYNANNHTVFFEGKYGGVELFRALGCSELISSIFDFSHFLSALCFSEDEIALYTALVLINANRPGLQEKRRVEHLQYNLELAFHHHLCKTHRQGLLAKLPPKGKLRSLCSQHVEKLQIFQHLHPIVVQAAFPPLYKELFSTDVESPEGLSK
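Luciferase reporter read in Schneider cells carrying Gal4-RORγ (mouse) and UAS-Photinus luciferase; cells given compound 1 h before 700 uM copper sulfate induction, then incubated 20 h at ambient temperature.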
Gal4-VP16 FLuc – inhibits Gal4-VP16 luciferase reporter, ROR gamma counter-screen. Drosophila S2 Gal4-VP16 UAS-luciferase, luminescence, 20 h. Potency, µM (top dose mostly 53.6 µM), for inactives: at the top dose activity, negative = inhibition, actives largely listed as inhibitors. 3.5% of 310,000 active;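 note: Gal4-VP16 expression switched on by copper sulfate through the metallothionein promoter; potency is the fitted concentration of half-maximal effect; nearly all actives have a fitted effect of over 50% in size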
DT40 TDP1 no CPT – qHTS for Inhibitors of human tyrosyl-DNA phosphodiesterase 1 (TDP1): qHTS in cells in absence of CPT | DT40 Tdp1-/- hTDP1 cells, no CPT, ATP luminescence, 48 h | Potency, µM (titrated, usually from 46.2 µM), for inactives: top-dose activity change, negative = growth inhibition, usual class: inhibitors | 15% of 420,000 active | AID 686978, 2013; note: potency is the fitted concentration of half-maximal effect; nearly all actives have a fitted effect of over 55% in size
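Seeded 400 DT40-hTDP1 cells/well (vehicle DMSO, no 20 nM CPT); pinned compounds; ≥48 hr at 37 °C; CellTiter-Glo luminescence as viability measure.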
DT40 TDP1 CPT – growth inhibition of DT40 Tdp1-/-;hTDP1 cells with camptothecin (screen for TDP1 inhibitors); chicken DT40 Tdp1-/-;hTDP1 cells + 20 nM CPT, ATP luminescence, 48 h; Potency, µM (top dose mostly 46.2 µM), for the others: at the top dose activity change, negative = growth inhibition, usual class: inhibitors; 12% of 420,000 active; AID 686979; note: potency is the fitted concentration of half-maximal effect; nearly all actives have a fitted effect of over 55% in size
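Chicken DT40 Tdp1-/- cells complemented with human TDP1, 400 cells/well, exposed to compounds plus 20 nM camptothecin for at least 48 h at 37 C; viability read as ATP content by CellTiter-Glo luminescence.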
ELG1 DNA repair – ELG1-dependent DNA repair inhibition; Potency, µM (doses to about 46.1 µM), without a hit: top-dose activity change, negative = inhibition, usual class: inhibitors; 2.3% of 330,000 active; HEK293T ELG1-luciferase reporter, luminescence, 16 h; DNA damage induced by 5-fluorouridine; note: potency is the fitted concentration of half-maximal effect; nearly all actives have a fitted effect of over 55% in size
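Overnight (16 hr) co-exposure of 2,000 cells/well to 5-fluorouridine and compound at 37 °C preceded detection. Luciferase was quantified via ONE-Glo luminescence; loss of signal denotes inhibition.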
IL-1B inflam inh – inflammasome signaling inhibition, IL-1 beta readout; THP-1 LPS/ATP IL-1B secretion, AlphaLISA, 16 h; stronger effect = lower value; 4.7% of 360,000 active; activity change, % at 57.5 µM; in the data active = activity change below about -50%; inconclusive = mostly about -30% to -49%
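THP-1 cells pretreated 1 hr with compounds (up to 57.5 uM final), then stimulated with LPS (250 ng/mL final) plus ATP (1.25 mM final); secreted IL-1B measured by AlphaLISA after 16 hr, decreased signal indicating inhibition.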
An asterisk follows results filed as active; [ ] = dose if it differs, or a comment. Sampled rows, rich in hits. Any-hit rate of the full collection: about 21%. Unless noted, calls come from the whole dose curve; as a rule, active = well fitted curve in the direction sought with a large enough effect; inconclusive = small, poorly fitted or top-dose-only effect, or another doubt; inactive = no such curve, though single readings can be large; an effect the other way counts as inactive or inconclusive. % is set by controls: 0 for no effect and ±100 for the full control effect.

What do the screens show for `Cc1ccc(-c2nc(=O)[nH]c3ccc(Br)cc23)cc1`?
RORg inh: -14.9%; Gal4-VP16 FLuc: -3.4%; DT40 TDP1 no CPT: inconclusive; DT40 TDP1 CPT: inconclusive; ELG1 DNA repair: -15.7%; IL-1B inflam inh: -15.1

What do the screens show for `COc1ccc(CCn2c(=N)c(C(=O)NCC3CCCO3)cc3c(=O)n4ccccc4nc32)cc1OC` (stereo not drawn)?
RORg inh: -4.2%; Gal4-VP16 FLuc: -8.3%; DT40 TDP1 no CPT: 2.91µM*; DT40 TDP1 CPT: 7.31µM*; ELG1 DNA repair: inconclusive; IL-1B inflam inh: inconclusive

How did C/C=C1/NN(CCCN2CCN(c3cccc(Cl)c3)CC2)C(=O)N1CCOc1ccccc1 do in these assays?
RORg inh: 21.4%; Gal4-VP16 FLuc: -3.9%

What do the screens show for `Cc1cc(N2CCN(C(C(=O)NC3CCCC3)C(C)C)CC2)c2ccccc2n1` (stereo not drawn)?
DT40 TDP1 no CPT: -16.3%; DT40 TDP1 CPT: -25.1%; IL-1B inflam inh: -11.5

What do the screens show for `COc1ccccc1C(N)=S`?
RORg inh: 15.8µM*; Gal4-VP16 FLuc: inconclusive; DT40 TDP1 no CPT: -8.1%; DT40 TDP1 CPT: 0.5%; ELG1 DNA repair: 0.4%; IL-1B inflam inh: 23.1

Results for COc1ccc(NC(=O)Nc2nnc(N3CCCC3)s2)cc1 ?
DT40 TDP1 no CPT: inconclusive; DT40 TDP1 CPT: -14.2%

What do the screens show for `O=C1/C(=C/c2ccccc2Cl)SC(=S)N1CCC(=O)N1CCCCC1CCO` (stereo not drawn)?
RORg inh: -35.2%; Gal4-VP16 FLuc: -2.8%; DT40 TDP1 no CPT: 10.3µM*; DT40 TDP1 CPT: 16.4µM*; ELG1 DNA repair: -0.7%; IL-1B inflam inh: inconclusive

What do the screens show for `Cc1ccc(-c2nnc3n2N=C(c2ccc(Br)cc2)CS3)cc1`?
RORg inh: 2.2%; Gal4-VP16 FLuc: 1.1%; DT40 TDP1 no CPT: inconclusive; DT40 TDP1 CPT: 23.1µM*; ELG1 DNA repair: -7.2%; IL-1B inflam inh: -19.6

How did O=C(Nc1cccc(S(=O)(=O)N2CCOCC2)c1)c1cc(S(=O)(=O)N2CCOCC2)c(Cl)cc1Cl do in these assays?
DT40 TDP1 no CPT: inconclusive; DT40 TDP1 CPT: 14.6µM*; IL-1B inflam inh: -0.8

How did Cc1nc2scc(-c3ccccc3)c2c(=O)n1/N=C/c1ccco1 do in these assays?
RORg inh: -0.3%; Gal4-VP16 FLuc: 12.1%; DT40 TDP1 no CPT: inconclusive; DT40 TDP1 CPT: inconclusive; ELG1 DNA repair: 14.6µM*; IL-1B inflam inh: 0.0

How did CCN(CC1COc2ccccc2O1)C(=S)NC1CC2CCC1C2 (stereo not drawn) do in these assays?
RORg inh: 8.91µM*; Gal4-VP16 FLuc: inconclusive; DT40 TDP1 no CPT: -2.8%; DT40 TDP1 CPT: -5.5%; ELG1 DNA repair: inconclusive; IL-1B inflam inh: 35.4

How did CCCCCCc1cc2cc(C(=O)Nc3cccc(OC)c3)c(=O)oc2cc1O do in these assays?
RORg inh: 5.8%[10 µM]; Gal4-VP16 FLuc: -31.2%; DT40 TDP1 no CPT: 3.66µM*; DT40 TDP1 CPT: 2.59µM*; ELG1 DNA repair: inconclusive; IL-1B inflam inh: -24.8

What do the screens show for `CCCN(CC(=O)Nc1ccccc1OC)C(=O)CN1C(=O)NC(C)(C)C1=O`?
DT40 TDP1 no CPT: -22.5%; DT40 TDP1 CPT: 6.3%; IL-1B inflam inh: 14.7

How did O=C(c1cc(-c2ccccn2)nc2ccc(Br)cc12)N1CCc2ccccc2C1 do in these assays?
RORg inh: 20.0%; Gal4-VP16 FLuc: -12.1%[0.365 µM]; ELG1 DNA repair: -7.0%

How did COc1cc(/C=C/C(=O)N2CCC=CC2=O)cc(OC)c1OC do in these assays?
RORg inh: 3.55µM*; Gal4-VP16 FLuc: 7.94µM*; DT40 TDP1 no CPT: 1.84µM*; DT40 TDP1 CPT: 2.06µM*; ELG1 DNA repair: inconclusive; IL-1B inflam inh: -102.6*

What do the screens show for `O=C(Nc1ccccc1Cl)c1cc(C2CCCCN2C(=O)OCCF)on1` (stereo not drawn)?
DT40 TDP1 no CPT: inconclusive; DT40 TDP1 CPT: inconclusive; IL-1B inflam inh: 6.3

How did CCN(CC)c1ccc(NC(=O)C2CCCC2)cc1 do in these assays?
RORg inh: -37.8%[1.91 µM]; Gal4-VP16 FLuc: 25.0%; DT40 TDP1 no CPT: inconclusive; DT40 TDP1 CPT: inconclusive; ELG1 DNA repair: inconclusive; IL-1B inflam inh: -11.6

How did N#Cc1ccc(C(=O)OCC(=O)Nc2cccnc2Cl)cc1 do in these assays?
DT40 TDP1 no CPT: -11.1%; DT40 TDP1 CPT: -20.3%; ELG1 DNA repair: 8.0%; IL-1B inflam inh: 23.3

Results for CN(CC[C@@H](Oc1ccc(C(F)(F)F)cc1)c1ccccc1)CC(=O)O ?
RORg inh: -1.9%; Gal4-VP16 FLuc: 0.0%

What do the screens show for `CC1=C(/C=C/C(C)=C/C=C/C(C)=C/C(=O)Oc2c(C)c(C)c3c(c2C)CC[C@@](C)(CCC[C@H](C)CCC[C@H](C)CCCC(C)C)O3)C(C)(C)CCC1`?
RORg inh: 2.1%; Gal4-VP16 FLuc: 4.5%; DT40 TDP1 no CPT: -22.3%; DT40 TDP1 CPT: -2.8%

How did Cc1cc(NC(=O)Nc2csc3c2CCCC3)ccc1Br do in these assays?
DT40 TDP1 no CPT: 9.2µM*; DT40 TDP1 CPT: 8.2µM*

How did CC1CCN(C(=O)CCCl)c2ccccc21 (stereo not drawn) do in these assays?
DT40 TDP1 no CPT: -17.7%; DT40 TDP1 CPT: 5.1%; IL-1B inflam inh: -5.3

What do the screens show for `C/C(=C\COc1c2ccoc2cc2oc(=O)ccc12)CCC(O)C(C)(C)O` (stereo not drawn)?
RORg inh: -14.1%; Gal4-VP16 FLuc: -4.3%

How did CC(=O)N1CCc2c(sc(NC(=O)C3COc4ccccc4O3)c2C(N)=O)C1 (stereo not drawn) do in these assays?
RORg inh: -16.3%; Gal4-VP16 FLuc: -4.2%; DT40 TDP1 no CPT: inconclusive; DT40 TDP1 CPT: 20.6µM*; ELG1 DNA repair: -7.2%; IL-1B inflam inh: -21.6

How did COc1ccc(Br)cc1CNc1ccc2[nH]c(=O)[nH]c2c1 do in these assays?
RORg inh: 3.1%; Gal4-VP16 FLuc: -12.7%; DT40 TDP1 no CPT: -29.3%; DT40 TDP1 CPT: -31.5%; ELG1 DNA repair: -4.2%; IL-1B inflam inh: -60.9*

What do the screens show for `COc1ccc(S(=O)(=O)c2cnc3ccc(OC)cc3c2N2CCC3(CC2)OCCO3)cc1`?
RORg inh: 12.6%; Gal4-VP16 FLuc: inconclusive; DT40 TDP1 no CPT: 3.26µM*; DT40 TDP1 CPT: 8.2µM*; ELG1 DNA repair: 23.1µM*; IL-1B inflam inh: inconclusive
